The values below come from publication PMC6212790, “How bacterial xenogeneic silencer rok distinguishes foreign from self DNA in its resident genome”.

Whole data set: some 33,000 sequences, median “e-score” near -0.038, cut for the highest 2% near 0.33. The entries come from a sample that favours the highest values as a whole.

This assay deals with T1, GST-Rok-C97-191 (Bacillus subtilis subsp. subtilis str. …, UniProt O34857 97-191).
T1 sequence: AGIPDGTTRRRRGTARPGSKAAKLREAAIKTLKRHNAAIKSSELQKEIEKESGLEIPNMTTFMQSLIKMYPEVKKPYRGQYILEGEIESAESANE
The assay is described as follows: protein binding microarray; Rok is a gene silencer of Bacillus subtilis; high values mean tight binding. To be noted: protein: recombinant; tags: GST (pTH5325, pDEST15-Magic modified); dsDNA, one strand shown. A digest of the protocol:
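Each has a 25-mer constant primer and a 35-mer variable part from a de Bruijn sequence of order 10, covering every non-palindromic 8-mer at least 32 times (palindromic 16). Preference for each 8-mer is given as a rank-based, unitless enrichment score (E-score). Its range runs from 0.5 (most favored) to −0.5 (most disfavored).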
For GAAGCCGA, the binding signal is -0.0818 E-score.
As for CCAACTAA, the binding signal was 0.16 E-score.
The same measure for GCATAACC: 0.0668 E-score.
The same measure for CAAGTACA: 0.151 E-score.
The same measure for GAACAGTA: 0.179 E-score; for CTCCATAA: -0.175 E-score.
Regarding GTATATAA, the binding signal was 0.285 E-score.
The same measure for GACTACGA: 0.0584 E-score; for GTACTAAA: 0.329 E-score.
In the case of ATAACTAA it was 0.249 E-score; in that of AGAGGCAA, -0.195 E-score.
In the case of ATGTACAA it was 0.317 E-score; in that of CAGGTCTC, -0.144 E-score; in that of AATGTAAG, 0.112 E-score.
Take GATATCGA: the binding signal is 0.223 E-score.
The same measure for CCAACTGA: -0.0233 E-score; for AGTAGATA: 0.456 E-score; for TATAGATA: 0.368 E-score.
Regarding ATATCTTA, the binding signal was found to be 0.26 E-score.
The same measure for ATAATTCG: 0.213 E-score; for GGTAATCA: -0.186 E-score; for GAAAACCA: -0.143 E-score.
With ATACAGTA, the binding signal was determined as 0.385 E-score.
Consider CACAAGTA, for which the binding signal was 0.205 E-score.
Regarding AAATTATC, the binding signal was found to be 0.364 E-score.
On to ATTTGTAC, for which the binding signal is 0.333 E-score.
The same measure for CGTAGATA: 0.21 E-score.
In the case of ACCTAACT it was 0.128 E-score; in that of ATAGCTAG, 0.271 E-score; in that of GAGGTAGA, 0.334 E-score.
In the case of AACAAATA it was 0.24 E-score.
As to GACCGGAA, the binding signal was -0.0227 E-score.
The same measure for GGTATACA: 0.15 E-score; for ATTTTATA: 0.385 E-score; for GTAGTTAA: 0.405 E-score.
In the case of CGGGACTA it was 0.0767 E-score; in that of ATATTAAC, 0.296 E-score.
The same measure for GCTCGTCA: -0.151 E-score; for ATTTTCCA: 0.105 E-score; for ACGCCAAA: -0.128 E-score.
Turning to AAGTACTG, the binding signal was 0.145 E-score.
In the case of ATTTTCTG it was -0.0553 E-score.
In the case of CTACTATC it was 0.344 E-score; in that of ATACTACC, 0.379 E-score.
The same measure for GGAATGCA: -0.0343 E-score.
For AAAACTTG, the binding signal was determined as -0.0585 E-score.
In the case of AGGTATTC it was -0.0121 E-score; in that of ACCGCAAG, -0.109 E-score.
Take GTATAAAA: the binding signal came to 0.32 E-score.
With GCGCAATA, the binding signal stood at 0.0439 E-score.
In the case of GAGTAGAA it was 0.279 E-score; in that of GATACATA, 0.377 E-score.
In the case of CTGGTCAA it was 0.00605 E-score; in that of AAAAACTA, 0.426 E-score.
In the case of CAGCTACA, the binding signal was determined as 0.0422 E-score.
The same measure for GGTAACGA: 0.0496 E-score; for CAAAGGAG: -0.156 E-score; for ATACTAAC: 0.103 E-score.
In the case of CAATTACC it was 0.0477 E-score.
In the case of AACATACT it was 0.0962 E-score; in that of ATACCTAC, 0.333 E-score.
On to ACACTACG, for which the binding signal stood at -0.0248 E-score.
The same measure for GTACCACA: 0.0685 E-score; for ACTCCAGC: 0.114 E-score.
The same measure for GAATGGTC: -0.121 E-score.
ATGCTCCG: the binding signal was found to be -0.113 E-score.
In the case of AAATATAA it was 0.269 E-score; in that of GTTAGATA, 0.321 E-score; in that of CCGAAAAC, 0.168 E-score.
In the case of ATAATAAT it was 0.31 E-score.
The same measure for CCCGAAAC: -0.179 E-score.
CGTCCACC: the binding signal was -0.198 E-score.
In the case of CTTTTTGC it was -0.0956 E-score; in that of ATTCAATG, -0.0215 E-score; in that of ATCTATAA, 0.355 E-score.
The same measure for AAATACCG: 0.37 E-score; for CCTATTAC: 0.247 E-score.
In the case of AGTTTCTC it was 0.244 E-score.
For ATACTACG, the binding signal stood at 0.273 E-score.
In the case of TATAGTCA it was 0.119 E-score; in that of CCATAGCA, -0.0019 E-score.
In the case of GATAAGAA it was 0.0314 E-score; in that of AATACTCT, 0.131 E-score.
The same measure for CCAGTTTC: -0.105 E-score; for AGAATGCG: 0.105 E-score; for GAGAACGA: -0.104 E-score.
For ACTAATAC, the binding signal turned out to be 0.248 E-score.
In the case of TACTGCTA it was 0.334 E-score; in that of AGCGTGGA, 0.126 E-score.
In the case of GTACCCAA it was -0.0765 E-score.
On to GTAGCTGA, for which the binding signal worked out at 0.279 E-score.
For the sequence CAGGTCAA, the binding signal was -0.108 E-score.
The same measure for GTCCCTGA: -0.188 E-score.
In the case of GGTAAAGA, the binding signal is 0.177 E-score.
The same measure for CATTGCTA: 0.118 E-score; for AATATGTC: 0.135 E-score; for ACATCCGA: -0.00901 E-score.
The same measure for CTAGATCA: 0.199 E-score; for CTGGGAAG: -0.0965 E-score; for CAAGAAAC: 0.224 E-score.
The same measure for CACGATGA: -0.103 E-score; for GAGTGTAA: 0.0764 E-score; for AGCAATTC: 0.115 E-score.
With CTTTCTAA, the binding signal was 0.1 E-score.
The same measure for ATTAGATC: 0.0978 E-score.
In the case of AAGTTTCC it was 0.148 E-score; in that of ACTACAAC, 0.295 E-score; in that of GGTCCTTA, 0.0575 E-score.
In the case of GCTATACA it was 0.176 E-score.
With AGCTAGAT, the binding signal is 0.152 E-score.
In the case of ATTATTCA it was 0.199 E-score; in that of CGCTAGAC, 0.00486 E-score.
In the case of AATATATG it was 0.337 E-score; in that of AGCGGCCG, -0.112 E-score; in that of TCTTAAAA, -0.0115 E-score.
In the case of CTAGTTAA it was 0.327 E-score; in that of GTACATAC, 0.172 E-score; in that of AGAAAAGC, 0.217 E-score.
For the sequence GGAGGAAC, the binding signal came to -0.069 E-score.
In the case of GAATTTAC it was 0.282 E-score.
With GTACGTAA, the binding signal was 0.0489 E-score.
The same measure for AGTACAAT: 0.269 E-score; for CACGTATA: 0.228 E-score.
The same measure for CAACTATA: 0.277 E-score.
On to ATATACTG, for which the binding signal stood at 0.365 E-score.
The same measure for ATCTAGGC: 0.0159 E-score.
In the case of CTATTATC it was 0.211 E-score; in that of CATCGGAC, 0.0521 E-score; in that of CGACAACC, -0.054 E-score.
For the sequence AGGGTCGC, the binding signal turned out to be -0.122 E-score.
The same measure for ATTAATAA: 0.234 E-score; for AATTTCTG: 0.128 E-score.
In the case of ATATAAAA it was 0.338 E-score.
Consider GTATAATA, for which the binding signal amounted to 0.413 E-score.
The same measure for GATATCTA: 0.349 E-score; for ATATATTC: 0.374 E-score; for ATTGGGGA: -0.0754 E-score.
In the case of TACCCTCA it was -0.129 E-score; in that of AACTAGGT, 0.318 E-score; in that of AATATTTA, 0.311 E-score.
In the case of GCACTATA, the binding signal amounted to 0.0612 E-score.
In the case of AACCCACT, the binding signal was 0.0905 E-score.
The same measure for ATTCAGTC: 0.00215 E-score; for ACATATAT: 0.4 E-score; for TACCTAAA: 0.369 E-score.
The same measure for GGAATATA: 0.377 E-score; for CCTAGTAA: 0.145 E-score; for GATAAGAC: 0.14 E-score.
In the case of GCTCGACA it was -0.145 E-score; in that of AAAGTTTG, -0.0186 E-score; in that of ACCGTAGT, 0.0984 E-score.
For the sequence CGGTAAGA, the binding signal worked out at -0.0738 E-score.
The same measure for ATAGTTGC: 0.306 E-score; for GATAATAC: 0.21 E-score; for AATCAATA: 0.227 E-score.
Consider AGTCGAGC, for which the binding signal turned out to be -0.0631 E-score.
The same measure for AGGTAGAT: 0.36 E-score.
With GAACGGGA, the binding signal was found to be -0.108 E-score.
The same measure for ATTATATC: 0.384 E-score; for TACCGGAA: -0.0058 E-score.
In the case of ACCTACAT it was 0.227 E-score; in that of ATACATAC, 0.338 E-score; in that of ACCTAGTA, 0.233 E-score.
The same measure for GGCGAAGA: -0.0389 E-score.
Turning to ATTCTACC, the binding signal is 0.467 E-score.
The same measure for CCTAGTTA: 0.168 E-score.
The same measure for AACTACCA: 0.433 E-score; for ATACTATG: 0.254 E-score; for CCTAGCTA: 0.144 E-score.
Turning to CATTTCTA, the binding signal is 0.306 E-score.
The same measure for ATGTATTA: 0.301 E-score; for CTATATCA: 0.185 E-score.
The same measure for ATTATATA: 0.446 E-score; for TACCGATA: 0.339 E-score; for AACTTCTA: 0.246 E-score.
In the case of TCACTAGA it was 0.155 E-score; in that of ATATATGG, 0.279 E-score.
As for GATATGTA, the binding signal is 0.303 E-score.
In the case of TCCTACCA it was 0.273 E-score; in that of GCACTTGA, -0.0251 E-score; in that of ATTAATAC, 0.335 E-score.
The same measure for AGAAATAC: 0.311 E-score; for GCGTCCGA: -0.026 E-score.
Regarding ATACATAT, the binding signal was found to be 0.377 E-score.
The same measure for AGGTAAAT: 0.247 E-score; for AAGAGTAG: 0.212 E-score; for AGCTACAT: 0.368 E-score.
In the case of TAGATACA it was 0.329 E-score; in that of CTCTTAGA, -0.0403 E-score; in that of TGTAGTAA, 0.286 E-score.
In the case of TCCGAGCA it was 0.113 E-score; in that of ATTACCAC, 0.181 E-score; in that of AGGGAAAC, -0.0931 E-score.
For the sequence CGCGATTA, the binding signal worked out at 0.0183 E-score.
The same measure for AACTTATA: 0.345 E-score.
The same measure for ACGGTCCT: -0.132 E-score; for GTTAGTTA: 0.325 E-score.
In the case of ATATATCA it was 0.396 E-score.
As to GGAGTTTA, the binding signal is 0.0723 E-score.
In the case of GCATCTGA it was -0.0514 E-score; in that of AAAATTAT, 0.239 E-score.
The same measure for TATACATA: 0.401 E-score.
The same measure for TATATGGA: 0.343 E-score; for ATAATACC: 0.197 E-score; for ACTACCAA: 0.257 E-score.
With TACATCTA, the binding signal was 0.369 E-score.
Take ATGATCCA: the binding signal is 0.0416 E-score.
The same measure for AGTAGCAA: 0.277 E-score.
In the case of CAGATATA it was 0.195 E-score; in that of ATCTATCG, 0.313 E-score.
In the case of AGGGCACA it was -0.171 E-score.
Regarding ACTACTCG, the binding signal amounted to 0.159 E-score.
In the case of GGTATAGA it was 0.221 E-score; in that of CTCTACTA, 0.2 E-score; in that of CATGTTAC, 0.15 E-score.
The same measure for AGTTGAGA: 0.111 E-score.
As to CTAACTAG, the binding signal is 0.268 E-score.
The same measure for TACTTACA: 0.31 E-score; for GTCGGTTA: 0.00256 E-score; for AGCAATTG: 0.332 E-score.
